Screening data (PubChem)
Pf growth 48h – Primary qHTS for delayed death inhibitors of the malarial parasite plastid, 48 hour incubation | AID 504832, 2011 | P. falciparum luciferase growth in erythrocytes, 48 h | 5.9% of 310,000 active | Potency, µM (titrated, usually from 28.7 µM), for the others: at the top dose activity change, negative = inhibition, actives largely listed as inhibitors; also: potency is read from the fitted curve at half-maximal effect
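Here the parasites carry a stable luciferase gene and grow inside erythrocytes in Albumax-based RPMI medium with compound for one erythrocytic cycle. Activity is scored as loss of luminescent signal.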
Lassa entry inh – qHTS for Inhibitors of binding or entry into cells for Lassa Virus | AID 540256, 2011 | Potency, µM (series often up to 37.9 µM), for the others: at the top dose activity change, negative = inhibition, actives largely listed as inhibitors | Lassa virus pseudotype entry inhibition, cell reporter | 1.2% of 300,000 active; calls by dose curve; tested in HEK293 cells; also: potency is read from the fitted curve at half-maximal effect; nearly all actives have a fitted effect of over 50% in size
HCMV antiviral – qHTS Assay for inhibitors of the human cytomegalovirus (HCMV); HFF cells, HCMV-luciferase reporter, 72 h; active compounds read low; activity change, negative = inhibition, % at 57.5 µM; 4.5% of 410,000 active; AID 1259415, 2018; in the data active = activity change below about -60%; inconclusive = no clear call, values can overlap the other calls; inactive = above about -39%
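Luciferase read-out from HCMV-luciferase-infected HFFs (MOI 1 PFU/cell) 72 h post infection at 37C; compounds added after 16 h cell attachment; activity normalized between buffer-only basal and Salinomycin (10uM) inhibitor controls.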
HCV inh – qHTS Assay for Inhibitors of Hepatitis C Virus (HCV); Potency, µM (series often up to 41.8 µM), without a hit: top-dose activity change, negative = inhibition, actives largely listed as inhibitors; AID 651820, 2012; 3.4% of 340,000 active; Huh7.5.1 HCVcc-Cre infection, luciferase reporter, 44 h; also: potency is read from the fitted curve at half-maximal effect
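Whole-lifecycle infectious HCVcc-Cre system; cells 1,000/well, compound then virus (~0.5 moi) added 4 h after plating, 44 h culture. Luciferase read 15 sec following 15 min substrate incubation, room temp.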
Marburg entry inh – qHTS for inhibitors of binding or entry into cells for Marburg Virus | Marburg virus pseudotyped entry inhibition, cell reporter | Potency, µM (titrated, usually from 37.8 µM), for the others: top-dose activity change, negative = inhibition, most hits filed as inhibitors | 1.8% of 300,000 active | AID 540276, 2011; calls by dose curve; tested in HEK293 cells; also: potency is read from the fitted curve at half-maximal effect
Pf growth 96h – Primary qHTS for delayed death inhibitors of the malarial parasite plastid, 96 hour incubation. P. falciparum luciferase reporter growth, 96 h. Potency, µM (series often up to 28.7 µM), without a hit: at the highest dose activity change, negative = inhibition, usual class: inhibitors. 6.9% of 320,000 active. AID 504834, 2011; also: potency is read from the fitted curve at half-maximal effect
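Cell-based qHTS: luciferase-tagged P. falciparum in erythrocytes (2% hematocrit, 0.05% parasitemia final) incubated with compounds for 96 hours, 37 C, 5% CO2; luciferase detection reagent then added and luminescence measured.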
The depositor's hits bear a star; u = inconclusive; x = no result given; [ ] = another dose, or the depositor's remark. Sampled rows, rich in hits. Any-hit rate of the full collection: about 14%. Unless noted, calls follow the shape of the dose curve; as a rule, active = well fitted inhibition curve with a large enough effect; inconclusive = small, poorly fitted or top-dose-only effect, or another doubt; inactive = no such curve, though single readings can be large or run the other way. % is scaled to controls: 0 for no effect and ±100 for the full control effect.

SMILES	Pf growth 48h	Lassa entry inh	HCMV antiviral	HCV inh	Marburg entry inh	Pf growth 96h
COc1cccc(CNC(=O)CCC2CCCN(C(=O)c3csc(C(C)C)n3)C2)c1 (stereo not drawn)	1.2%	25.2%[46.1 µM]	16.6	-20.5%	8.2%[46.1 µM]	13.1µM*
CCc1ccc(N/C(SCc2cccc(F)c2)=C(/C#N)C(=O)NCc2ccco2)cc1	u	u	5.3	17.9%	20.6µM*	51.4%
O=C(NCc1nc2ccccc2[nH]1)C1=C[C@H](c2csc3ccccc23)C[C@H](OCc2ccc(CO)cc2)O1	11.7µM*	x	-61.8*	u	x	14.7µM*
CCn1nnc2cc(C(=O)NCC(c3ccccc3OC)N(C)C)ccc21 (stereo not drawn)	-26.3%	14.9%	-25.8	-19.7%	18.1%[46.1 µM]	-13.9%
O=C(CN(Cc1ccccc1F)C(=O)c1csnn1)NCc1ccc2c(c1)OCO2	-0.1%	2.82µM*	-15.7	-3.2%	-8.1%[46.1 µM]	3.2%
Cn1c(=O)c2c(nc(NCCc3ccccc3)n2Cc2cccc(Br)c2)n(C)c1=O	x	0.7%[46.1 µM]	16.3	x	u	x
O=C(CN1C(=O)NC2(CCCCCC2)C1=O)NC1CCCCCCC1	4.6%	x	-25.3	9.8%	x	13.8%
CCOc1ccc(S(=O)(=O)N2CCCCC2)cc1NC(=O)Cc1ccccc1	-23.4%	x	-37.6	-7.3%	x	u
N#Cc1nc(-c2cccs2)oc1N1CCOCC1	u	-1.6%	-7.5	u	-22.7%	-1.3%
O=C1CC(c2nc(-c3ccc(Cl)cc3)no2)CN1c1ccc2c(c1)OCCO2 (stereo not drawn)	x	23.0%[46.1 µM]	1.9	x	x	x
COc1ccnc(Oc2ccc(F)cc2)c1C(=O)N/C=N/OCc1ccc(F)cc1Cl	u	8.7%	-9.9	-23.4%	u	u
COc1ccc(CCNC(=O)c2ccc(CNS(=O)(=O)c3cccc(Cl)c3)cc2)cc1OC	26.2%	u	-6.7	7.94µM*	u	-18.6%
C=C(CN(C)C)C(=O)c1ccc(OC2OC(COC(C)=O)C(OC(C)=O)C(OC(C)=O)C2OC(C)=O)cc1 (stereo not drawn)	x	u	6.0	u	u	x
CCCCc1c(O)nc(SCC(=O)NCCc2ccc(OC)c(OC)c2)[nH]c1=O	27.5%	-7.4%	-22.5	6.1%	u	5.86µM*
CCc1ccc(NC(=O)c2cc3c(C)nc4ccccc4c3o2)cc1	u	u	-28.9	u	u	u
COCCCNCCOCCOc1ccc(Cl)cc1C(C)(C)C	u	u	u	u	5.8µM*	18.7%
CN(C)S(=O)(=O)c1cccc(-c2nn(-c3ccccc3)cc2/C=C2\SC(=S)NC2=O)c1	4.65µM*	u	-82.0*	-8.6%	22.4µM*	2.62µM*
O=C1c2cccc3c([N+](=O)[O-])ccc(c23)C(=O)N1c1ccccn1	-0.2%	u	-103.0*	u	10µM*	-11.8%
S=C(NCc1ccccc1)N/N=C/c1cccs1	7.38µM*	x	u	u	x	u
CCN(C(=O)c1cn(C)c(=O)c2cc(OC)c(OC)cc12)c1ccccc1C	5.2%	-19.6%	-12.9	-14.5%	4.9%	x
CCN(CC(=O)Nc1c(F)cccc1F)C(=O)c1ccc(OC)c(S(=O)(=O)NC2CCCC2)c1	x	x	-71.6*	x	x	x
CCOc1ccc(C(=O)NCCc2sc(-c3ccc(F)cc3)nc2C)cc1	x	u	-6.0	x	x	x
O=C(CSc1nccn1-c1ccccc1)NO	2.08µM*	x	0.0	6.6%	x	0.928µM*
O=C(O)CCN1C(=O)C2C3C=CC(C3)C2C1=O (stereo not drawn)	-4.5%	u	-9.8	1.1%	u	u
O=C1NC2(CCCCC2)Cc2ccccc21	-10.6%	15.6%	73.9	17.2%	9.9%	22.6%
SMILES	Pf growth 48h	Lassa entry inh	HCMV antiviral	HCV inh	Marburg entry inh	Pf growth 96h
O=c1c2ccccc2c(-c2ccccc2)nn1Cc1ccc(Cl)cc1	u	-0.4%	22.4	1.4%	-27.6%	68.5%
COc1ccc2cc(C(=O)C3CCCN(C(=O)C4=NN(C)C(=O)CC4)C3)ccc2c1 (stereo not drawn)	0.4%	x	-26.6	-5.8%	x	5.22µM*
COc1cc(NCC(=O)Nc2cccc(S(=O)(=O)N3CCCCC3)c2)cc(OC)c1OC	1.85µM*	x	0.0	u	x	u
COc1ccc(NC(=O)Nc2cccc(F)c2)c(OC)c1	-24.0%[5.75 µM]	23.9%[46.1 µM]	30.4	-27.3%	16.3%[46.1 µM]	-17.6%
C[C@@H]1Cc2ccccc2N1NC(=O)c1ccc(Cl)c(S(N)(=O)=O)c1	x	x	x	x	5.0%	x
Cn1c(SCC(=O)Nc2ccc(C(=O)O)cc2)nc2scc(-c3ccccc3Cl)c2c1=O	x	0.0%[46.1 µM]	7.3	-1.0%	-1.6%[46.1 µM]	x
COC1=C(Br)C(=O)c2ncccc2C1=O	x	u	-69.0*	u	u	x
C/C(=N\Nc1nc2ccccc2[nH]1)c1ccc(C)o1	u	11.6%	89.2	7.2%	u	-11.8%
CCCCN(C)S(=O)(=O)c1ccc(C(=O)Nc2ccc(-c3nc4ccc(C)cc4s3)cc2)cc1	x	6.6%[46.1 µM]	59.6	x	x	x
CC(=O)c1cn(C(=O)c2ccc(Cl)cc2)c2ccccc12	10.5%	10.6%[46.1 µM]	-66.8*	-8.4%	9.0%[46.1 µM]	7.5%
CC(C)Nc1nc(Nc2ccc(C#N)cc2)c2sccc2n1	x	x	-4.8	x	x	x
Cc1cccc(N2CCN(C(=O)Cn3cccc3)CC2)c1C	x	x	3.2	-21.7%	x	4.15µM*
CC[C@]12C(=O)N(C)C[C@H]([C@@H]3C(=O)N(C)C(=O)[C@@H]31)N2C(=O)c1ccc(F)cc1	x	x	-2.5	14.7%	x	x
CSCC[C@H](NC(=O)c1ccc(Cl)c([N+](=O)[O-])c1)c1nc2ccccc2[nH]1	-22.8%	-29.1%	23.0	-7.8%	10µM*	-14.2%
COc1cc2c(cc1NC(=O)CCC(=O)O)oc1ccccc12	27.5%	-3.4%[46.1 µM]	-4.6	u	14.7%[46.1 µM]	u
CC1=C(C(=O)OCc2ccccc2)C(c2ccccc2Br)NC(=O)N1 (stereo not drawn)	9.5%	u	-20.5	10µM*	u	65.7%
N=c1c2c(n(Cc3ccc(F)cc3)c3c1CCC3)CCC2	0.117µM*	-56.2%	-99.7*	7.7%	u	-7.7%
